About 83,000 compounds went through this panel and 20% of them were active in at least one assay; those are over-represented in the sample as a whole.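 Values shown are percent growth following 48 h exposure of cells in 96-well plates to a single concentration of compound; below 10 was considered active.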 Values without a mark were called inactive. Calls of active or inactive are those of the source.

This assay concerns HL-60(TB) leukemia. The assay can be described thus: NCI-60 one-dose screen, 48 h (100 = growth as untreated, 0 = no growth, -100 = all killed). The following applies: 10 µM unless noted.

For `CC12CC3CC1C(C(=O)O2)C3C(=O)O` (stereo not given), the growth is 95.6%.

For the molecule `CCCCCCC/C(=N\N=C(N)N)c1ccc(O)cc1`, the growth was 6.11% (active).

For the molecule `N#CCC1=NC(c2cccs2)=Nc2ccccc2S1`, the growth is 90.9%.

On to `COc1cc(C(=O)c2cnc(-c3cccc4[nH]ccc34)[nH]2)cc(OC)c1OC`, for which the growth is -28.6% (active).

For the molecule `CCOC(=O)C(CC)n1c(=O)c2cc(OC)c(OC)cc2c2cnc3[nH]ccc3c21` (stereo not given), the growth is 62.1%.

For `CC[C@]12C=CCN3CC[C@@]4(c5ccc(OC)cc5N(C)[C@H]4[C@@](O)(C(=O)OC)[C@@H]1OC(=O)CCC(=O)O[C@H]1CC[C@H]4[C@@H]5CCC6=CC(=O)CC[C@@H]6[C@H]5CC[C@]14C)[C@@H]32`, the growth is -37.9% [100 µM] (active).

As to `COC(=O)Nc1cccc(Cl)c1OC`, the growth is 103%.

With `Cc1cc(O)c(C2=NN(c3ccc(S(N)(=O)=O)cc3)C(c3ccccc3Cl)C2)cc1Cl` (stereo not given), the growth was -30.2% (active).

With `COc1cc2c(cc1OC(C)=O)C(=O)CCCC2`, the growth is 143%.

As for `COC(=O)[C@]12CC[C@@H](C(=O)/C=C/c3cccnc3)[C@@H]1[C@H]1CC[C@@H]3[C@@]4(C)C/C(=C/c5cccnc5)C(=O)C(C)(C)[C@@H]4CC[C@@]3(C)[C@]1(C)CC2`, the growth was -30.2% (active).

As to `C=CCOC1=CC(=O)c2ccccc2C1=O`, the growth was 41.6%.

`NC(=O)c1ccc(NC(=O)c2oc3ccccc3c2-c2cnn(-c3ccccc3)c2)cc1`: the growth was 98.4% [50 µM].

With `O=C(/C=C/c1ccccc1Cl)c1ccc(O)cc1`, the growth is 60.2%.

As to `CC(C)(C)CC(C)(C)N(CSc1ccc(Cl)cc1)CSc1ccc(Cl)cc1`, the growth is -35.3% (active).

With `O=C1/C(=C/c2ccccn2)NC(=S)N1c1ccccc1Cl`, the growth was 26.9%.

`COc1ccc(Nc2ncc(C(N)=O)c(NCCCNC(=O)C3CCC3)n2)cc1`: the growth is 46.6%.

Consider `C(=C\c1c[nH]c2ccccc12)/c1ccc2ccccc2n1`, for which the growth is 2.85% (active).

Consider `CC(=O)c1ccc(C)c(N)c1`, for which the growth was 94.8%.

Consider `COC(=O)C(C)Oc1ccc(OC#N)cc1` (stereo not given), for which the growth is 46.1%.

For `O=S(=O)(NCCNc1nccc(-c2c(-c3ccc(F)c(O)c3)nc3occn23)n1)c1ccc(Cl)cc1`, the growth was 96.6%.

In the case of `O=C1Nc2ccccc2/C1=C/c1cn(CC(O)Cn2cc(/C=C3\C(=O)Nc4ccccc43)c3ccccc32)c2ccccc12` (stereo not given), the growth was -10.2% (active).

For the molecule `COc1ccc(-c2noc(C(=O)O)c2-c2cc(OC)c(OC)c(OC)c2)cc1`, the growth was -38.5% (active).

Consider `CCC(=O)Oc1cc(/C=C/C(=O)O[C@H]2C[C@H]3CN4CCc5c([nH]c6cc(OC)ccc56)[C@@H]4C[C@@H]3[C@@H](C(=O)OC)[C@@H]2OC)ccc1OC`, for which the growth was 16.3%.

For the molecule `COc1ccc2c(c1)C(=O)/C(=C/c1ccc(OCC(=O)Nc3nccs3)cc1)O2`, the growth is -84.2% (active).

As to `C=CC(=O)Nc1cccc(Nc2nc(Nc3ccc(N4CCN(C(C)=O)CC4)cc3OC)ncc2C(F)(F)F)c1`, the growth is -25.2% (active).

Consider `Nc1nc(-c2ccc(Cl)cc2)cc(-c2cc3ccccc3oc2=O)n1`, for which the growth was 125%.

As to `COc1cc2c3c(n(C)c(=O)c2cc1OC)-c1cc2c(cc1C3=O)OCO2`, the growth was 73.6%.

Take `CC(C)(C)[Si](C)(C)OCC1OC(n2cnc3c(N)ncnc32)CC1OS(C)(=O)=O` (stereo not given): the growth was 104%.

With `C/C(=C\c1ccc2ccccc2c1)[N+](=O)[O-]`, the growth is -25.7% (active).

As for `Cc1ccc(Oc2nc3ccccc3cc2-c2nnc(Cn3c(COc4ccccc4)nc4ccccc43)o2)cc1`, the growth is -18.2% (active).

Regarding `COc1ccc(/C=C(\C#N)c2cc3ccccc3n2C)cc1`, the growth was 0.415% (active).

Turning to `COc1cc(/C=C2\C(=O)Nc3ccc(N(C)C)cc32)cc(OC)c1OC`, the growth was 27.5%.

In the case of `CC(=O)Oc1ccc(/C(=C(\C)c2ccc(Cl)cc2)c2ccc(OCCN3CCCCC3)cc2)cc1`, the growth is 27.4%.

In the case of `N#Cc1c(-c2ccc(Cl)cc2)csc1NC(=O)Nc1cccc(C(F)(F)F)c1`, the growth was -13% (active).

With `O=C(Nc1ccc(I)cc1)c1cccc([N+](=O)[O-])c1O`, the growth was 9.44% (active).

On to `Cc1ccc(/C=C2/C(=O)N(C)c3ccc(S(=O)(=O)Nc4ccc(C(C)(C)C)cc4)cc32)s1`, for which the growth was 97%.

`O=C(/C=C/c1ccccc1)c1cccs1`: the growth is 102%.

As to `Cc1cccc(NC(=O)Nc2ccc(-n3cnc4cc(-c5ccc(O)cc5)ccc43)cc2)c1`, the growth is 8.69% (active).

Turning to `O=c1oc2cc(OS(=O)(=O)C3CC3)ccc2c2c1CCCCCC2`, the growth is 80.1%.

Consider `CC(C(=O)O)N1C(N)=NNC1c1ccccc1O` (stereo not given), for which the growth is 92.8%.

Take `CCCCOc1ncnc2nc[nH]c12`: the growth is 99.4%.

On to `COc1cc(CNS(=O)(=O)c2ccc(C)cc2)ccc1OCc1cn(-c2ccccc2)nn1`, for which the growth is 85.2%.

As for `COc1ccc(NC(=O)/C=C/c2ccc(Cl)c(Cl)c2)cn1`, the growth was 61.5%.

With `CC1(C)NCCC[C@]2(C)[C@H]3CC(=O)[C@H]4[C@@H]5C[C@](C)(CO)CC[C@]5(C)CC[C@@]4(C)[C@]3(C)CC[C@@H]12`, the growth was 102%.

On to `CNc1cccc2c1C(=O)c1cccc(N)c1C2=O`, for which the growth is 34.4%.

`Cn1cnc(-c2cc3nccc(Oc4ccc(NC(=S)NC(=O)Cc5ccccc5)cc4F)c3s2)c1`: the growth was 80%.

In the case of `Clc1ccc2c(NCCCCNc3nc(N4CCCCC4)nc4ccccc34)ccnc2c1`, the growth is -69% (active).

In the case of `C=C(C)[C@@H]1CC[C@]2(C(=O)N3CCNCC3)CC[C@]3(C)[C@H](CC[C@@H]4[C@@](C)(CCC(=O)N5CCNCC5)[C@H](C(=C)C)CC[C@]43C)[C@@H]12`, the growth is 61%.

As to `CN(C(=S)S(=O)(=O)C12CC3CC(CC(C3)C1)C2)c1ccccc1`, the growth is 11.5%.

On to `CC[C@H](Nc1nc(N)nc(C)c1C#N)c1nc2cccc(CN(C)c3ncc(C(=O)NO)cn3)c2c(=O)n1-c1ccccc1`, for which the growth is 0.763% (active).

Regarding `COc1cc2c3c(cccc3c1)C(=O)N(CCN1CCCC1)C2=O`, the growth was 26%.

`COc1ccc(-c2ncnc3c2ncn3CC#CCCl)cc1`: the growth was 48.8%.

Turning to `O=C(NCCN1CCOCC1)Nc1ccc(-c2cc3c(Nc4ccc(Oc5cccc(C(F)(F)F)c5)c(Cl)c4)ncnc3s2)cc1`, the growth was -25.6% (active).

Turning to `COc1ccc(C(=O)OC2C(OC3C(O)COC(O[C@H]4C[C@H]5[C@@H]6CC=C7C[C@@H](O)CC[C@]7(C)[C@H]6CC[C@]5(C)[C@H]4[C@H](C)C(=O)CCC(C)C)C3OC(C)=O)OCC(O)C2O)cc1` (stereo not given in full), the growth is -40.7% (active).

Turning to `O=C1CSC(c2ccc(O)cc2)N1c1nnc(Cn2cnnc2)o1` (stereo not given), the growth was 59.1%.

Consider `O=Nc1ccc(O)c2ccccc12`, for which the growth is -3.12% (active).

Take `CC1Cc2c(ncnc2-n2cnc3ccccc32)N(C)c2ccccc21` (stereo not given): the growth was 15.9%.

For the molecule `Nc1nc(N)c(NC(=O)CNc2ccc(C(=O)O)cc2)c(N)n1`, the growth was 107%.

On to `COc1cc2nc(SCc3cc(OC)c(OC)c(OC)c3)n(Cc3ccccc3)c(=O)c2cc1OC`, for which the growth is 11.9%.

`CC12O[C@H](C[C@@H](O)[C@H]1O)n1c3ccccc3c3c4c(c5c6ccccc6n2c5c31)C(=O)N(CCCN)C4=O`: the growth was 4.62% (active).

As to `N#CC1=C(N)Oc2c(sc3c(Br)cccc23)C1c1ccc([N+](=O)[O-])cc1` (stereo not given), the growth is -13.7% (active).

Consider `COc1ccc(C2=NOC(CC(=O)N(CCO)CCO)C2)cc1OC1CCCC1` (stereo not given), for which the growth was 110%.

For `CCN(CC)c1ccc(/C=N\NC(=O)/C=C/C=C/c2ccc3c(c2)OCO3)c(O)c1`, the growth was 2.66% (active).

With `COc1ccc2[nH]c(-c3ccccc3)c(C=C(C#N)C#N)c2c1`, the growth is -49.1% (active).

For `CC(=O)[C@@]12O[C@](C)(c3ccccc3)O[C@@H]1CC1C3CCC4=CC(=O)CC[C@]4(C)C3CC[C@@]12C` (stereo not given in full), the growth was 0.639% (active).

With `Cc1ccc(S(=O)(=O)N(CCC(=O)O)c2ccccc2)cc1`, the growth is 92.1%.

`O=C1NC(=O)/C(=C/c2ccc3nccc(-c4ccncc4)c3c2)S1`: the growth was -32.1% (active).

Turning to `Cn1c(NCCc2ccc(O)c(O)c2)nc2c1c(=O)n(Cc1ccc(Cl)c(Cl)c1)c(=O)n2C`, the growth was 14.8%.

For `Cc1c(C)c2c(c(C)c1NC(=O)CCCCCCC(=O)O)CCC(C)(CCCC(C)CCCC(C)CCCC(C)C)O2` (stereo not given), the growth is 75.1%.

`COc1cc(/C=C/C(=O)c2ccc(-n3cc(CN4CCN(c5cc6c(cc5F)c(=O)c(C(=O)O)cn6C5CC5)CC4)nn3)cc2)cc(OC)c1OC`: the growth was 98.8%.

As to `C1=NCCc2ccccc21`, the growth is 116%.

Take `CO[C@H]1/C=C/O[C@@]2(C)Oc3c(C)c(O)c4c(c3C2=O)C(=O)C(/C=N/N(c2ccccc2)c2ccccc2)=C(NC(=O)/C(C)=C\C=C\[C@H](C)[C@H](O)[C@@H](C)[C@@H](O)[C@@H](C)[C@H](OC(C)=O)[C@@H]1C)C4=O`: the growth was -12.5% (active).

For `O=C(COc1cc(O)c2c(=O)cc(-c3ccccc3)oc2c1)Nc1ccccc1C(F)(F)F`, the growth was 55%.

Consider `CC(=O)N[C@@H](CCC(N)=O)C(=O)O`, for which the growth was 107%.

With `N#Cc1ccccc1C#Cc1ccccc1C#Cc1ccc(OCCCCCCOc2ccc(C#Cc3ccccc3C#Cc3ccccc3C#N)cc2)cc1`, the growth was 99.7%.

As to `CC(C)(C)n1cc(-c2ccnc(NCCCNS(=O)(=O)c3ccc(Br)cc3)c2)c(-c2cccc(O)c2)n1`, the growth is 3.72% (active).

As for `COc1ccc2c(c1)oc1c(C)c3c(c(C)c12)C(=O)N(N)C3=O`, the growth was 38.3%.

With `Cc1c(N(C)CS(=O)(=O)O)c(=O)n(-c2ccccc2)n1C`, the growth is 96%.

With `O=C(O)Cc1ccc2c(c1)Cc1cccnc1O2`, the growth was 103%.

`Cl.Fc1c[c-]c(-c2ccccn2)c(F)c1.[Pt].c1ccc([PH+](c2ccccc2)c2ccccc2[PH+](c2ccccc2)c2ccccc2)cc1`: the growth is -24.7% (active).

Source of the values: PubChem BioAssay (NCI).
